# Source: paper PMC7862700, “An all-to-all approach to the identification of sequence-specific readers for epigenetic DNA modifications on cytosine”
# What was measured:
# Test in all cases: DAPPL (digital affinity profiling via proximity ligation, sequencing); 10 mM Tris-HCl pH 7.5, 50 mM NaCl, 1 mM DTT, 4% glycerol, room temperature, 30 min; GST-TFs on glutathione beads, 16-mer random dsDNA library, 0.1% formaldehyde crosslink after washing; high values mean tight binding
# [1] = target: T1, FLI1 (Homo sapiens, UniProt Q01543 1-452); details: protein: recombinant; tags: N-terminal GST; dsDNA, one strand shown
# T1 sequence: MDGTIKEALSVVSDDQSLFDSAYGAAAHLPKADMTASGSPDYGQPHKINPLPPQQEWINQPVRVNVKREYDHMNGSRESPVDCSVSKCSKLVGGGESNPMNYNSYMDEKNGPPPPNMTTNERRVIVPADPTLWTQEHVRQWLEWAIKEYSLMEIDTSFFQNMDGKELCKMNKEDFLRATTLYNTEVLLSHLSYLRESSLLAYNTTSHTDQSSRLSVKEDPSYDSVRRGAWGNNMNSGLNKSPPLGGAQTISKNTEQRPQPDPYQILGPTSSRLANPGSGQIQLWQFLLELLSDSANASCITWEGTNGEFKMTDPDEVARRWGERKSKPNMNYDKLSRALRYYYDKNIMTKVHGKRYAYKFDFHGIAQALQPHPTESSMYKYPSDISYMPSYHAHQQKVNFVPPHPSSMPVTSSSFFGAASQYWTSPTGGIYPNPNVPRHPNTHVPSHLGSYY
# Procedure, shortened: (§1)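 After expression in yeast as GST fusions, human transcription factors were bound to glutathione beads, DNA-barcoded and mixed with a tag-only sample. The pools were incubated with 200 nmole of a 16-mer random double-stranded DNA library in Tris/NaCl/DTT/glycerol buffer (30 min, room temperature), washed and crosslinked with 0.1% formaldehyde. Proximity ligation with BsaI/T4 ligase ran for 1 h at 37 °C, before PCR amplification and sequencing on an Illumina NextSeq500. Binding signal is a hexamer's read frequency for a factor divided by its frequency for the tag-only sample.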
# [2] = target: T2, ELK1 (Homo sapiens, UniProt P19419 1-428); details: protein: recombinant; tags: N-terminal GST; dsDNA, one strand shown
# T2 sequence: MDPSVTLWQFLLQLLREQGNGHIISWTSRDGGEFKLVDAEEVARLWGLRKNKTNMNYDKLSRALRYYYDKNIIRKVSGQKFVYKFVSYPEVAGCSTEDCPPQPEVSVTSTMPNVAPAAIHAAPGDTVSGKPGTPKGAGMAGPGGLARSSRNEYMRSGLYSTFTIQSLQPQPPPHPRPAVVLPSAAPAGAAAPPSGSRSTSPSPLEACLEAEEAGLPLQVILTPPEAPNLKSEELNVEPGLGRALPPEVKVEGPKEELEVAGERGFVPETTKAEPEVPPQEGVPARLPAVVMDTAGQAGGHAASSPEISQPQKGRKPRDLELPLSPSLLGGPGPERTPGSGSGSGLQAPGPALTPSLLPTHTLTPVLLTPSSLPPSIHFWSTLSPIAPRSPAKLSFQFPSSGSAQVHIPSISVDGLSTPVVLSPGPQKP
# Procedure, shortened: as §1
# [3] = target: T3, GABPA (Homo sapiens, UniProt Q06546 1-454); details: protein: recombinant; tags: N-terminal GST; dsDNA, one strand shown
# T3 sequence: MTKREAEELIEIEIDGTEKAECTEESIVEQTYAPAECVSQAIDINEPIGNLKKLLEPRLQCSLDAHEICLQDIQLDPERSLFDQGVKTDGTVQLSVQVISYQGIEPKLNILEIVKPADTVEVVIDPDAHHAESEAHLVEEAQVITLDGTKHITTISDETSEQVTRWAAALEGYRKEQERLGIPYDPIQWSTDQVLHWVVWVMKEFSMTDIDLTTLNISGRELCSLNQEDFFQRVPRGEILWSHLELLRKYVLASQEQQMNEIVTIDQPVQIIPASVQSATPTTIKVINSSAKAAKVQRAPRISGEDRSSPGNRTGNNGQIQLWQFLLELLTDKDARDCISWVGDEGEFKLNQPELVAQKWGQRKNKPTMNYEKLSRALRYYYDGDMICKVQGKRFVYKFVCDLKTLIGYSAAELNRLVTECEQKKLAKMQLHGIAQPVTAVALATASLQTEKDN
# Procedure, shortened: as §1
# [4] = target: T4, ERG (Homo sapiens, UniProt P11308 1-479); details: protein: recombinant; tags: N-terminal GST; dsDNA, one strand shown
# T4 sequence: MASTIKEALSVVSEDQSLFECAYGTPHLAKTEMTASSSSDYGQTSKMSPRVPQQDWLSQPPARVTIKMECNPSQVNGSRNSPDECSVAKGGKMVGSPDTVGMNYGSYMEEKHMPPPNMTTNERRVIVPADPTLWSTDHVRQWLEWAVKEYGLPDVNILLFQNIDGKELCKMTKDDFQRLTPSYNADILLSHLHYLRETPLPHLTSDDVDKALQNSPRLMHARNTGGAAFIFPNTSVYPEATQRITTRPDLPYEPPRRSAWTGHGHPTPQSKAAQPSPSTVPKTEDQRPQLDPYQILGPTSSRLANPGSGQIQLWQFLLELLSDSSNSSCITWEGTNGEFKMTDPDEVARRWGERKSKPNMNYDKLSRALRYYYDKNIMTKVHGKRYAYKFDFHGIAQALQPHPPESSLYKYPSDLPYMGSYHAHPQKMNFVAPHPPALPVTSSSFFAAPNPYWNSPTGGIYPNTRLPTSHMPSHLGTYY
# Procedure, shortened: as §1
# [5] = target: ELF1 (Homo sapiens, UniProt P32519 1-619); details: protein: recombinant; tags: N-terminal GST; dsDNA, one strand shown
# Chain of ELF1 (P32519 whole entry): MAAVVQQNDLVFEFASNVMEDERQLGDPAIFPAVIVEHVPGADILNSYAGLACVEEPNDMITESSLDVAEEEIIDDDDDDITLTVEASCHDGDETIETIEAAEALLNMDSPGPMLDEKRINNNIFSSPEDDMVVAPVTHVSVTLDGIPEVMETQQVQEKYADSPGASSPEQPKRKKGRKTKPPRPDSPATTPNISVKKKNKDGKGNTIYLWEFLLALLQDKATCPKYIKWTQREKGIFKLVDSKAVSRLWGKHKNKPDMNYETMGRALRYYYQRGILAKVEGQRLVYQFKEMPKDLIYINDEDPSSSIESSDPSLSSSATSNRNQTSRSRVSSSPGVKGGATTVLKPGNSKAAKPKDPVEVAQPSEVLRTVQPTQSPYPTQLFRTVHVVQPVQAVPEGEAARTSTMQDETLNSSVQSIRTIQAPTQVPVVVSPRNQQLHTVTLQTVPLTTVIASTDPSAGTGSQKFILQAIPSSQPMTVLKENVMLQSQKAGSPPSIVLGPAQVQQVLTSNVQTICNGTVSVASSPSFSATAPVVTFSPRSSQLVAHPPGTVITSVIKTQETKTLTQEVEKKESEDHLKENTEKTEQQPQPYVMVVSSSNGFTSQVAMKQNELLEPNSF
# Procedure, shortened: as §1
# [6] = target: T5, EHF (Homo sapiens, UniProt Q9NZC4 1-300); details: protein: recombinant; tags: N-terminal GST; dsDNA, one strand shown
# T5 sequence: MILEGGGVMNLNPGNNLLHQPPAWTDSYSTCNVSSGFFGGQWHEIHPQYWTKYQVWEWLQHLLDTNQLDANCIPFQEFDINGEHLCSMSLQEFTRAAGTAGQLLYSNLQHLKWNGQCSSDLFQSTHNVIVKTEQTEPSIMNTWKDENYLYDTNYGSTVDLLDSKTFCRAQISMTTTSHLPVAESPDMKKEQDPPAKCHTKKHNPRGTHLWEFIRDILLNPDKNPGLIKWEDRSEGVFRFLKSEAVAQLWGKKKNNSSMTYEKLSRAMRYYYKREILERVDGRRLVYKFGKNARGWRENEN
# Procedure, shortened: as §1
# [7] = target: SPI1 (Homo sapiens, UniProt P17947 1-270); details: protein: recombinant; tags: N-terminal GST; dsDNA, one strand shown
# Procedure, shortened: as §1
# [8] = target: SPIB (Homo sapiens, UniProt Q01892 1-262); details: protein: recombinant; tags: N-terminal GST; dsDNA, one strand shown
# Chain of SPIB (Q01892 whole entry): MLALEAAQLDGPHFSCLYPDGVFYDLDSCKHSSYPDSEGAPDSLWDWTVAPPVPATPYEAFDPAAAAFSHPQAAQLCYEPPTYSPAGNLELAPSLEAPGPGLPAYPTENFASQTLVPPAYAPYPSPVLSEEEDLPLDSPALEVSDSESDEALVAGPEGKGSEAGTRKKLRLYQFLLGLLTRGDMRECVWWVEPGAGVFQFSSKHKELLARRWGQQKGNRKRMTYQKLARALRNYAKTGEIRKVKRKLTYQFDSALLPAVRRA
# Procedure, shortened: as §1
# [9] = target: T6, ELK3 (Homo sapiens, UniProt P41970 1-407); details: protein: recombinant; tags: N-terminal GST; dsDNA, one strand shown
# T6 sequence: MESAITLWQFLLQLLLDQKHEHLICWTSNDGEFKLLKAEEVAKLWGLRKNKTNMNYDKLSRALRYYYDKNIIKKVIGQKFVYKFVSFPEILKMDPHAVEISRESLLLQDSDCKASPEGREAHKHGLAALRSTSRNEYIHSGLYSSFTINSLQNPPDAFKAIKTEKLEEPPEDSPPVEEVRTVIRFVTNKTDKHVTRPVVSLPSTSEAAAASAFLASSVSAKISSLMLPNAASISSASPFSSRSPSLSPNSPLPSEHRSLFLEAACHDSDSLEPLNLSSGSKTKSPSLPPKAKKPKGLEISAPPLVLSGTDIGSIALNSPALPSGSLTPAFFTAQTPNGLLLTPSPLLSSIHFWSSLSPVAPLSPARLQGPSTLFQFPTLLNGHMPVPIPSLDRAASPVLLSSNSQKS
# Procedure, shortened: as §1
# [10] = target: T7, FEV (Homo sapiens, UniProt Q99581 1-238); details: protein: recombinant; tags: N-terminal GST; dsDNA, one strand shown
# T7 sequence: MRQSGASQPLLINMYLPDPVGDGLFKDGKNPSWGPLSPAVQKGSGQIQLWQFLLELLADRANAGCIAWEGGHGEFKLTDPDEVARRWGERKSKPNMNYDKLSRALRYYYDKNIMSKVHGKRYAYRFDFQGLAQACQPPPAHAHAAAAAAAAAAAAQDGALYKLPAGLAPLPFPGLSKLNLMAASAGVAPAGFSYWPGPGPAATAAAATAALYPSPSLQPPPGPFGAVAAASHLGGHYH
# Procedure, shortened: as §1
# [11] = target: ETV5 (Homo sapiens, UniProt P41161 1-510); details: protein: recombinant; tags: N-terminal GST; dsDNA, one strand shown
# Chain of ETV5 (P41161 whole entry): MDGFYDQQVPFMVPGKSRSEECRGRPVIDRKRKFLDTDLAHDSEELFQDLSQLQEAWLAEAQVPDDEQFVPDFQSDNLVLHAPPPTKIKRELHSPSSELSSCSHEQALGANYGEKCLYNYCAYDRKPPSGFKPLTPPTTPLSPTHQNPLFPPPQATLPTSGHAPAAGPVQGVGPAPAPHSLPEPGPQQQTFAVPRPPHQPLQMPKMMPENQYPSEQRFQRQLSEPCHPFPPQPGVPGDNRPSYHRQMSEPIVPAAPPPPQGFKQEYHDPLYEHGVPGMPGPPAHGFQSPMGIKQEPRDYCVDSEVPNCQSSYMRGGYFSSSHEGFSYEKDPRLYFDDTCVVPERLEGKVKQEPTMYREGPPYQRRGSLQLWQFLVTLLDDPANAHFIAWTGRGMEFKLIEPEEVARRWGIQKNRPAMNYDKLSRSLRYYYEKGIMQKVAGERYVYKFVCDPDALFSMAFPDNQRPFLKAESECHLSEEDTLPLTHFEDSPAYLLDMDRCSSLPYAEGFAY
# Procedure, shortened: as §1
# [12] = target: HSF1 (Homo sapiens, UniProt Q00613 1-529); details: protein: recombinant; tags: N-terminal GST; chain copies: 3; dsDNA, one strand shown
# Chain of HSF1 (Q00613 whole entry): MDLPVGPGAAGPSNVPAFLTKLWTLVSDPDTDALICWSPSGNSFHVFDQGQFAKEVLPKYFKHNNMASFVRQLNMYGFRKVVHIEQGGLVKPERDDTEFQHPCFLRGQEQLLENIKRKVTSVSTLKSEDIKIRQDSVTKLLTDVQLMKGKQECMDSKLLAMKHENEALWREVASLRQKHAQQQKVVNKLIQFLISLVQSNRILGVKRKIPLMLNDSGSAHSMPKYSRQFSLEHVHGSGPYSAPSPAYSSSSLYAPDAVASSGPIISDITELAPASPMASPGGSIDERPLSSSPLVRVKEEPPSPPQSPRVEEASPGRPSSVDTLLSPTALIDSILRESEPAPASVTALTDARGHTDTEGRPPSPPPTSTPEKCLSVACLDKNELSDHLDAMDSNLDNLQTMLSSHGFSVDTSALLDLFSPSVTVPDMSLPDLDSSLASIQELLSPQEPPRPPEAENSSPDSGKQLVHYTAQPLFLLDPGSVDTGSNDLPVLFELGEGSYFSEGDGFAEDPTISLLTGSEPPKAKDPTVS
# Procedure, shortened: as §1
# [13] = target: T8, SPIC (Homo sapiens, UniProt Q8N5J4 1-248); details: protein: recombinant; tags: N-terminal GST; dsDNA, one strand shown
# T8 sequence: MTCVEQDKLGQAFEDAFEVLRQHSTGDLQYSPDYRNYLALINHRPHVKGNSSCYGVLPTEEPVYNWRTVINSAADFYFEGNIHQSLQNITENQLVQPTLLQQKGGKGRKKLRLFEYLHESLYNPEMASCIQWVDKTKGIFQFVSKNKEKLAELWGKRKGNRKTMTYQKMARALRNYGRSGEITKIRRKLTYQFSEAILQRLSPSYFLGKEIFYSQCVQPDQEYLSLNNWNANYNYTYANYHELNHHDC
# Procedure, shortened: as §1
# [14] = target: ELF4 (Homo sapiens, UniProt Q99607 1-663); details: protein: recombinant; tags: N-terminal GST; dsDNA, one strand shown
# Chain of ELF4 (Q99607 whole entry): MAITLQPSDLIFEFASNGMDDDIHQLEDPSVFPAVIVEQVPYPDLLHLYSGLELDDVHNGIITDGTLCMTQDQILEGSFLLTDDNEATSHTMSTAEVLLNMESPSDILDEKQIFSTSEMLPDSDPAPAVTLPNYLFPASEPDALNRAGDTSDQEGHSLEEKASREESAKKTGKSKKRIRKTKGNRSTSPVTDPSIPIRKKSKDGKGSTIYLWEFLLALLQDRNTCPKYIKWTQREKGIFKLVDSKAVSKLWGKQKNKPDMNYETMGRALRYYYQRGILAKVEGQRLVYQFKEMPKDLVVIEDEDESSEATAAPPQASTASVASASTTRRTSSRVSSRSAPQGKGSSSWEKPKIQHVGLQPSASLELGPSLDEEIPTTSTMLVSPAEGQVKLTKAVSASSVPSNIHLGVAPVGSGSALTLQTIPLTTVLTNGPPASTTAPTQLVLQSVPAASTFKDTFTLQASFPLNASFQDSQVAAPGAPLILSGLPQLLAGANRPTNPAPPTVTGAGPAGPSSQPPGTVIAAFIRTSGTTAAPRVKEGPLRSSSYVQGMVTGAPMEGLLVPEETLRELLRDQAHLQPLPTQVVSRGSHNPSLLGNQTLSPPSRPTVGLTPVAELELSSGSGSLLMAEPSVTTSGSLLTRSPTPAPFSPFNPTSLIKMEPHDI
# Procedure, shortened: as §1
# [15] = target: T9, ELK4 (Homo sapiens, UniProt P28324-2 1-405); details: protein: recombinant; tags: N-terminal GST; dsDNA, one strand shown
# T9 sequence: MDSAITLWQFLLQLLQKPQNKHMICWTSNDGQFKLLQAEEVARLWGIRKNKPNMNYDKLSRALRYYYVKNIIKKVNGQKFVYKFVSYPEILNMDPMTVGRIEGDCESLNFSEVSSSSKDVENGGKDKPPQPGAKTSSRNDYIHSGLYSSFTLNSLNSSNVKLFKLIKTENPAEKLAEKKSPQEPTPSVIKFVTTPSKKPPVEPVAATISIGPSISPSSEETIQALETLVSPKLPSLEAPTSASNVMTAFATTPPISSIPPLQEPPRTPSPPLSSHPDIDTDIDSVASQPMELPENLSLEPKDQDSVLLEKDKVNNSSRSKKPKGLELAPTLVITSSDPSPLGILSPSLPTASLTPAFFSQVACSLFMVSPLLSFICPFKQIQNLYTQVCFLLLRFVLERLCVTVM
# Procedure, shortened: as §1
# [16] = target: T10, ETV2 (Homo sapiens, UniProt O00321 1-342); details: protein: recombinant; tags: N-terminal GST; dsDNA, one strand shown
# T10 sequence: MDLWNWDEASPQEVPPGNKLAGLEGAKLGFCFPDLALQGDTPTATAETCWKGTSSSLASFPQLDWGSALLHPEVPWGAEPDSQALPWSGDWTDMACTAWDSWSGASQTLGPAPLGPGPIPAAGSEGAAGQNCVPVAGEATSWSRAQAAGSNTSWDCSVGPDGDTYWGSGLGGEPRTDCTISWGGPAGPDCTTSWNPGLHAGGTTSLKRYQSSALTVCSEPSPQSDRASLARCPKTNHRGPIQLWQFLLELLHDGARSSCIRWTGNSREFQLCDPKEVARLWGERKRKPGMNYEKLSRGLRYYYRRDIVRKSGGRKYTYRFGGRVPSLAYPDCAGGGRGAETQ
# Procedure, shortened: as §1
# [17] = target: T11, ELF3 (Homo sapiens, UniProt P78545 1-371); details: protein: recombinant; tags: N-terminal GST; dsDNA, one strand shown
# T11 sequence: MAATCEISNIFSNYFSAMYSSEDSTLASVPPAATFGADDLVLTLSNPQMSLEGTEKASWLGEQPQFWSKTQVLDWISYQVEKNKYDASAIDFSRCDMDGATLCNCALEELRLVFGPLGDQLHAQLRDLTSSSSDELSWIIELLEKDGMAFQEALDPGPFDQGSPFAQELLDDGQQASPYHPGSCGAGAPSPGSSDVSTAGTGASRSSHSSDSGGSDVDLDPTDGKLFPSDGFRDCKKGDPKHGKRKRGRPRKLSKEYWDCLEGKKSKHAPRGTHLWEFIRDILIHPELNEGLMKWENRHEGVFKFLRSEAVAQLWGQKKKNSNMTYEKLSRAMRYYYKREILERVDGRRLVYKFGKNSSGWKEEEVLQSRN
# Procedure, shortened: as §1
# [18] = target: ETV1 (Homo sapiens, UniProt P50549 1-477); details: protein: recombinant; tags: N-terminal GST; dsDNA, one strand shown
# Chain of ETV1 (P50549 whole entry): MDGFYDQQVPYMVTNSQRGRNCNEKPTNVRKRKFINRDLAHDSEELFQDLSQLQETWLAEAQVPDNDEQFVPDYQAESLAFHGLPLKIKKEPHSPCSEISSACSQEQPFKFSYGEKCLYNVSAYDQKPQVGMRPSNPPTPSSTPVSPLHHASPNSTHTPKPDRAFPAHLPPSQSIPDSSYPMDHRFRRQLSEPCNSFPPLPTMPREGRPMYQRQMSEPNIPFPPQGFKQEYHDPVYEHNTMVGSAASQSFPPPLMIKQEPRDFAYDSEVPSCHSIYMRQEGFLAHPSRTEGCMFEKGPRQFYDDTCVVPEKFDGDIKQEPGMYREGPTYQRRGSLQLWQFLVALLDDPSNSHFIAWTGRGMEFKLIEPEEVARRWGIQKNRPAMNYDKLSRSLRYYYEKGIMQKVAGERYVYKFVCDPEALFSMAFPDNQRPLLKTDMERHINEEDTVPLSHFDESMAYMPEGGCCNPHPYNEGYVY
# Procedure, shortened: as §1
sequence,measurement,setting,value
GTACAT,binding signal,[1],"1.4 fold enrichment (6-mer frequency, TF over GST control)"
same,binding signal,[2],"1.35 fold enrichment (6-mer frequency, TF over GST control)"
same,binding signal,[3],"1.17 fold enrichment (6-mer frequency, TF over GST control)"
same,binding signal,[4],"1.35 fold enrichment (6-mer frequency, TF over GST control)"
same,binding signal,[5],"1.36 fold enrichment (6-mer frequency, TF over GST control)"
same,binding signal,[6],"1.26 fold enrichment (6-mer frequency, TF over GST control)"
same,binding signal,[7],"1.28 fold enrichment (6-mer frequency, TF over GST control)"
same,binding signal,[8],"1.36 fold enrichment (6-mer frequency, TF over GST control)"
same,binding signal,[9],"1.44 fold enrichment (6-mer frequency, TF over GST control)"
same,binding signal,[10],"1.35 fold enrichment (6-mer frequency, TF over GST control)"
same,binding signal,[11],"1.37 fold enrichment (6-mer frequency, TF over GST control)"
same,binding signal,[12],"1.04 fold enrichment (6-mer frequency, TF over GST control)"
same,binding signal,[13],"1.36 fold enrichment (6-mer frequency, TF over GST control)"
same,binding signal,[14],"1.36 fold enrichment (6-mer frequency, TF over GST control)"
same,binding signal,[15],"1.23 fold enrichment (6-mer frequency, TF over GST control)"
same,binding signal,[16],"1.22 fold enrichment (6-mer frequency, TF over GST control)"
same,binding signal,[17],"1.28 fold enrichment (6-mer frequency, TF over GST control)"
same,binding signal,[18],"1.24 fold enrichment (6-mer frequency, TF over GST control)"
